Here are results for six compounds from PubChem BioAssay (Tox21).

The nature of assay [1]: qHTS assay to identify small molecule agonists of the peroxisome proliferator-activated receptor delta (PPARd) signaling pathway - cell viability counter screen (AID 743211). Note: nearly all actives have a fitted effect of over 55% in size. Note: potency is the fitted concentration of half-maximal effect. The method in brief:
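PPARd-bla HEK293H cells (3000/well) were pre-incubated 5 h at 37 C, then exposed to compound for 17 h at 37 C. After 2 h with LiveBLAzer substrate, CellTiter-Glo was added to the same wells; luminescence read after 30 min at room temperature.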
(In general: Quantitative high-throughput screening tests each substance at several concentrations.)

The target in assay [2] is Peroxisome proliferator-activated receptor delta (Homo sapiens) (UniProt Q03181). Nature of the assay: qHTS assay to identify small molecule agonists of the peroxisome proliferator-activated receptor delta (PPARd) signaling pathway (AID 743212; calls by dose curve). In short, it runs like this:
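GeneBLAzer PPARd UAS-bla HEK293H cells (beta-lactamase reporter under UAS control), plated and rested 5 h at 37 C, then exposed to compounds in DMSO at 37 C; LiveBLAzer B/G FRET substrate added, 2 h room temperature, fluorescence read.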

Assay [3] in a line: qHTS assay to identify small molecule antagonists of the peroxisome proliferator-activated receptor delta (PPARd) signaling pathway - cell viability counter screen (AID 743213). Note: nearly all actives have a fitted effect of over 50% in size. Note: potency is the fitted concentration of half-maximal effect. In short, it runs like this: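 PPARd-bla HEK293H cells (3000/well) got compound plus 300 nM L165041 agonist for 17 h at 37 C. Viability in the same wells came from CellTiter-Glo luminescence after 30 min at room temperature.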

The target in assay [4] is Peroxisome proliferator-activated receptor delta (Homo sapiens) (UniProt Q03181). In words: qHTS assay to identify small molecule antagonists of the peroxisome proliferator-activated receptor delta (PPARd) signaling pathway (AID 743215; active = well fitted inhibition curve with a large enough effect in the signal ratio in the repeat runs, not every such curve was filed as active; the % refers to the signal ratio;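 note: cells stimulated with agonist L165041 at 300 nM final during compound exposure; series mostly up to about 62 µM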). In short, it runs like this: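 Inhibition of L165041-driven (300 nM final) PPARd signaling is scored in HEK293H UAS-bla cells. Exposure lasts 17 h at 37 C; beta-lactamase activity is then read by FRET substrate fluorescence after 2 h at room temperature.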

The target of assay [5] is Bile acid receptor (Homo sapiens) (UniProt Q96RI1). In words: qHTS assay to identify small molecule antagonists of the farnesoid-X-receptor (FXR) signaling pathway (AID 743217; active = well fitted inhibition curve with a large enough effect in the signal ratio in the repeat runs, not every such curve was filed as active; the % refers to the signal ratio). In short, it runs like this: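 Antagonist mode against 50 uM (final) chenodeoxycholic acid stimulation in FXR-bla HEK 293T cells, 16 h at 37 °C. Inhibition detected as reduced beta-lactamase activity via LiveBLAzer B/G FRET fluorescence after 2 h at room temperature.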

Assay [6] can be described thus: qHTS assay to identify small molecule agonists of the farnesoid-X-receptor (FXR) signaling pathway - cell viability counter screen (AID 743218). Note: nearly all actives have a fitted effect of over 45% in size. Note: potency is the fitted concentration of half-maximal effect. In short, it runs like this: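 Cytotoxicity counter-screen run in parallel, same wells: FXR-UAS-bla HEK 293T cells dosed 16 h at 37 C, viability read by CellTiter-Glo luminescence after 30 min at room temperature.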
Assay [7] has as its target Bile acid receptor (Homo sapiens) (UniProt Q96RI1). Nature of the assay: qHTS assay to identify small molecule agonists of the farnesoid-X-receptor (FXR) signaling pathway (AID 743220; active = well fitted activation curve with a large enough effect in the signal ratio in the repeat runs, not every such curve was filed as active; the % refers to the signal ratio). The method in brief: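 Beta-lactamase reporter under UAS control in GeneBLAzer FXR HEK 293T cells (5000/well) measured with LiveBLAzer FRET substrate after 2 h at room temperature. Compound exposure lasted 16 h at 37C.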

Assay [8] is described as follows: qHTS assay to identify small molecule antagonists of the farnesoid-X-receptor (FXR) signaling pathway - cell viability counter screen (AID 743221; active = well fitted cell-killing curve with a large enough effect in the repeat runs, not every such curve was filed as active; note: nearly all actives have a fitted effect of over 50% in size; note: potency is the fitted concentration of half-maximal effect). The method in brief:
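GeneBLAzer FXR-UAS-bla HEK 293T cells, compound plus chenodeoxycholic acid (50 uM final), 16 h at 37 C. CellTiter-Glo added to the same wells after the beta-lactamase read; luminescence read after 30 min at room temperature as viability.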

Assay [9] deals with Vitamin D3 receptor (Homo sapiens) (UniProt P11473). In words: qHTS assay to identify small molecule agonists of the vitamin D receptor (VDR) signaling pathway (AID 743222; calls by dose curve). The method in brief: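 Quantitative HTS agonist-mode screen: compounds in DMSO were pin-transferred onto VDR-bla cells and incubated 16 h at 37C, 5% CO2. Reporter activity was detected with LiveBLAzer B/G FRET substrate after 2 h at room temperature.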

Assay [10] shares this target. Nature of the assay: qHTS assay to identify small molecule antagonists of the vitamin D receptor (VDR) signaling pathway (AID 743223; active = well fitted inhibition curve with a large enough effect in the signal ratio in the repeat runs, not every such curve was filed as active; the % refers to the signal ratio). The method in brief:
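VDR-bla cells were treated with compound plus 3 nM final 1alpha,25-dihydroxyvitamin D3 for 16 h at 37C. Beta-lactamase reporter read by B/G FRET substrate fluorescence after 2 h at room temperature. qHTS format.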

Assay [11] can be described thus: qHTS assay to identify small molecule agonists of the vitamin D receptor (VDR) signaling pathway - cell viability counter screen (AID 743224). Note: nearly all actives have a fitted effect of over 50% in size. Note: potency is the fitted concentration of half-maximal effect. In short, it runs like this: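 Viability is measured in the same wells as the VDR-bla reporter assay: after 16 h compound treatment and 2 h substrate loading, CellTiter-Glo is added and luminescence read 30 min later.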
Assay [12] can be described thus: qHTS assay to identify small molecule agonists of the NFkB signaling pathway - cell viability counter screen (AID 1159515; calls by dose curve; note: nearly all actives have a fitted effect of over 55% in size; note: potency is the fitted concentration of half-maximal effect). In short, it runs like this: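 Multiplexed viability readout: after the 5 hr compound exposure and 1.5 hr FRET substrate step, CellTiter-Glo reagent went into the same NFkB-bla ME-180 wells; ATP luminescence was measured after 30 min at room temperature.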

The nature of assay [13]: qHTS assay to identify small molecule agonists of the endoplasmic reticulum stress response signaling pathway (AID 1159516; active = well fitted activation curve with a large enough effect in the signal ratio in the repeat runs, not every such curve was filed as active; the % refers to the signal ratio). In short, it runs like this:
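Tox21 10K library screened in quantitative HTS format on ESRE-bla HeLa cells, a beta-lactamase reporter under ER stress response element control; 5 hr treatment, FRET read.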

Assay [14] in a line: qHTS assay to identify small molecule agonists of the endoplasmic reticulum stress response signaling pathway - cell viability counter screen (AID 1159517; calls by dose curve; note: nearly all actives have a fitted effect of over 50% in size; note: potency is the fitted concentration of half-maximal effect). In short, it runs like this: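 Luminescence readout: CellTiter-Glo, 30 min RT, same wells as the ESRE-bla reporter read. HeLa ESRE-bla, 1,500 cells/well, o/n 37 C; cpd 5 hr 37 C/5% CO2.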
A short description of assay [15]: qHTS assay to identify small molecule antagonists of the retinoid-related orphan receptor gamma (ROR-gamma) signaling pathway - cell viability counter screen (AID 1159520). Note: nearly all actives have a fitted effect of over 50% in size. Note: potency is the fitted concentration of half-maximal effect. The method in brief: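 Tet-on ROR gamma CHO cells (1,000/well) were plated 4 hr, given compounds in DMSO for 2 hr at 37 C, then induced with 1 uM final doxycycline for 16 hr. Viability was read as ATP by CellTiter-Glo luminescence after 30 min.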

Assay [16] concerns the target Nuclear receptor ROR-gamma (Homo sapiens) (UniProt P51449). Nature of the assay: qHTS assay to identify small molecule antagonists of the retinoid-related orphan receptor gamma (ROR-gamma) signaling pathway (AID 1159521; note: nearly all actives have a fitted effect of over 50% in size; note: potency is the fitted concentration of half-maximal effect). The method in brief: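 Tet-on ROR-gamma CHO cells with ROR response element-luciferase reporter; compounds added 2 hr before 1 uM doxycycline induction, then 16 hr at 37 C. Antagonism scored as decreased ONE-Glo luminescence.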

A short description of assay [17]: qHTS assay to identify small molecule agonists of the AP-1 signaling pathway - cell viability counter screen (AID 1159525; calls by dose curve; note: nearly all actives have a fitted effect of over 55% in size; note: potency is the fitted concentration of half-maximal effect). In short, it runs like this: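 ME-180 AP-1-bla, 2500 cells/well, Opti-MEM + 0.5% dialyzed FBS; overnight 37 °C; cpd 15-pt titration, 5 h 37 °C; CellTiter-Glo 30 min RT; luminescence read; normalised to TOAB and DMSO controls.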
Assay [18] in a line: qHTS assay to identify small molecule agonists of the AP-1 signaling pathway (AID 1159526; calls by dose curve).
Assay [19] can be described thus: qHTS assay to identify small molecule antagonists of the vitamin D receptor (VDR) signaling pathway - cell viability counter screen (AID 743225). Note: nearly all actives have a fitted effect of over 50% in size. In short, it runs like this: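 VDR-UAS-bla HEK 293T cells were plated and incubated 4 h at 37C, then dosed with compound plus 3 nM (final) 1-alpha,25-dihydroxyvitamin D3 for 16 h. After the 2 h beta-lactamase read, viability in the same wells was read as CellTiter-Glo luminescence after 30 min at room temperature.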

Several values for one entry are separate records, joined by “and”; a condition that tells them apart may be missing. Equal entries are not always repeated. Results filed as inconclusive are left out. The source holds several records for some structures; these can differ, active in one and inactive in another. Activity calls are given as the source filed them. Unless noted, calls come from the whole dose curve; as a rule, active = well fitted curve in the direction sought with a large enough effect in the repeat runs; inconclusive = weak or mixed curves; inactive = no such curve, though single readings can be large; an effect the other way counts as inactive or inconclusive.

Chain of Bile acid receptor (Homo sapiens) (Q96RI1 whole entry, looked up): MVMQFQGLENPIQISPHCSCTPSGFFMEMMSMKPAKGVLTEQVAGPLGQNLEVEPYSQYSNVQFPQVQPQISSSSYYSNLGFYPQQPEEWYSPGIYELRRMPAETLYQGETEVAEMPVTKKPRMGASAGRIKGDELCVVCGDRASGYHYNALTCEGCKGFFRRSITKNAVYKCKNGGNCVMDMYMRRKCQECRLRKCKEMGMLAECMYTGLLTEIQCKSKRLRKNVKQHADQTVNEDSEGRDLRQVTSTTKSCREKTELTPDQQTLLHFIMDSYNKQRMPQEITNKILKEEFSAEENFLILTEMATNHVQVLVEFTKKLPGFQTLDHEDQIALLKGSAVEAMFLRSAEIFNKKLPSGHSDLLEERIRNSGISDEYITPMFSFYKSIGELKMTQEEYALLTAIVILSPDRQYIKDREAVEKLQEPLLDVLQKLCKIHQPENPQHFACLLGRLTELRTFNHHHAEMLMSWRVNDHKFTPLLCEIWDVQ
Chain of Vitamin D3 receptor (Homo sapiens) (P11473 whole entry, looked up): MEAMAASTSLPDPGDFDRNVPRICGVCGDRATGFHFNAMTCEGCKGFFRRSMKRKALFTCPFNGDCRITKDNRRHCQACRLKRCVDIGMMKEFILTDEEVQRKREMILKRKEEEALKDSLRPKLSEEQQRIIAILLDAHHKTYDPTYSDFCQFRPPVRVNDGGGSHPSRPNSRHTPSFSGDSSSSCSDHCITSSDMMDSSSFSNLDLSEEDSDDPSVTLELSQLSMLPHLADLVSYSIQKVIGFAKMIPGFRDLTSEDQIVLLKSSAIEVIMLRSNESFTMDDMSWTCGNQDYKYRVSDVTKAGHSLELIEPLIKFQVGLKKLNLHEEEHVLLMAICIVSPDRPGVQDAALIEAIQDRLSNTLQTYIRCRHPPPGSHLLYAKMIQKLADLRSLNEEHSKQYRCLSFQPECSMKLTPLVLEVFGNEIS
Chain of Peroxisome proliferator-activated receptor delta (Homo sapiens) (Q03181 whole entry, looked up): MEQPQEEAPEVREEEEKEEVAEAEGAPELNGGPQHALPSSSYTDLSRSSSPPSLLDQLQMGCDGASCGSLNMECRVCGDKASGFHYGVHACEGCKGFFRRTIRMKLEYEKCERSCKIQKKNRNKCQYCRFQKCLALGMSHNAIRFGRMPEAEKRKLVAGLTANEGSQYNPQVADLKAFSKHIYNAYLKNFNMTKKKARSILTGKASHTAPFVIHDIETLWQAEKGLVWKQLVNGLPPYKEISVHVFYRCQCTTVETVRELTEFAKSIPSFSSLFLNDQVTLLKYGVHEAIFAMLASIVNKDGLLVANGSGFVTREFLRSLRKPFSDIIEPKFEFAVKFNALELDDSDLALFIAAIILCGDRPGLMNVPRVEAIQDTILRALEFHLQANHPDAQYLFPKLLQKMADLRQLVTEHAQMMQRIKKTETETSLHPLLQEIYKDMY

With `C=C(C)C(=O)OCC1CO1` (stereo unspecified), the Potency result in assay [1], in [2], in [3], in [4], in [5] and in assay [6] was “inactive” each time. Besides, the Potency result in assay [8], in assay [11], in [12], in assay [14], in assay [15] and in [16] was “inactive” each time. Besides, the Potency entry in assay [17] was “inactive”. Moreover, the result in assay [7], in assay [9], in assay [10], in [13] and in [18] was inactive.
As to `CC(C)C(=O)OCC(C)(C)C(OC(=O)C(C)C)C(C)C` (stereo unspecified), the Potency result in [1], in [2], in assay [3], in assay [4], in [6] and in assay [8] was “inactive” in each case. For the same compound, the Potency entry in assay [11], in assay [12], in assay [14], in assay [15], in assay [16] and in assay [17] was “inactive” in each case. Besides, the compound was called inactive in assay [9], in [10], in [13] and in assay [18].
In the case of `Oc1cc(Cl)ccc1Oc1ccc(Cl)cc1Cl`, the Potency was 20 µM (active) and 15 µM (active) in [1]; 28 µM (active) and inactive in assay [3]; 42.1 µM (active) in [6]; 56.2 µM (active) in assay [8]; 20 µM (active) in [11]; 22.4 µM (active) and inactive in [12]. Also, the Potency in assay [14] is 20 µM (active); in [15], 31.4 µM (active) and 29.8 µM (active); in [16] it was 15.7 µM (active) and 23.7 µM (active); in [17], 15.8 µM (active). In addition, the Potency result in assay [2] and in [4] was “inactive” throughout. For the same compound, the result in assay [9], in assay [10] and in [13] was inactive.
With `CC(C)NC(C)C`, the Potency entry in assay [1], in assay [2], in [3], in assay [4], in assay [6] and in assay [8] was “inactive” in each case. For the same compound, the Potency entry in assay [11], in [19], in assay [14], in assay [15], in [16] and in assay [17] was “inactive” in each case. For the same compound, the result in assay [9], in assay [10], in [13] and in assay [18] was inactive.
As to `CCOC(=S)S`, the Potency in [3] is 29.3 µM (active); in [11], 24.5 µM (active) and 20.7 µM (active); in assay [16], 13.7 µM (active) and 16.3 µM (active). Moreover, the Potency result in [5], in [6], in assay [8], in assay [19], in assay [12] and in [14] was “inactive” throughout. In addition, the result in [13] and in [18] was inactive.
In the case of `CC(C)N(C(=O)SCC(Cl)=C(Cl)Cl)C(C)C`, the Potency entry in [1], in [2], in [3], in [4], in assay [5] and in assay [6] was “inactive” throughout. Besides, the Potency entry in assay [8], in assay [12], in [14], in [15], in assay [16] and in assay [17] was “inactive” each time. The result in assay [7], in [9] and in assay [10] was inactive.
